Compound activity as filed in PubChem BioAssay.
SNCA expr inhib = inhibitors of alpha-synuclein (SNCA) gene expression. HEK-293 SNCA-luciferase knock-in, luminescence, 24 h. Potency, µM (series often up to 57.2 µM), actives largely listed as inhibitors. 140,000 tested, 0.17% active. AID 1671194; further: nearly all actives have a fitted effect of over 45% in size
HEK293 viab = reduces viability of HEK-293 SNCA reporter cells | HEK-293-SNCA-luc viability, GF-AFC fluorescence, 24 h | Potency, µM (doses to about 57.1 µM), hits mostly cytotoxic | 150,000 tested, 0.12% active; further: nearly all actives have a fitted effect of over 30% in size
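Cytotoxicity counterscreen: after 24 h compound treatment of genome-edited SNCA-luciferase HEK-293 cells, live-cell protease substrate GF-AFC read by fluorescence after 30 min; activity scaled between DMSO (0%) and medium-only (-100%), curves Hill-fitted.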
IP6K1 inhibitor = IP6K1 kinase inhibition. IP6K1 kinase, ADP-Glo luminescence, 2 h; stronger effect = lower value. activity change, % (series mostly up to about 58 µM). Q92551. 140,000 tested, 0.81% active; in the data active means activity change below about -25%
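ADP-Glo luminescence measures ADP made by human IP6K1 during a 2 h RT reaction with ATP/IP6 (mix at 1.3 mM/130 uM); top library doses 57.5 and 19.1 uM final.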
KDM5B inh = blocks human KDM5B histone demethylase activity; 220,000 tested, 2.6% active; AID 1347165; KDM5B demethylase, FDH-coupled NADH fluorescence (FDH is formaldehyde dehydrogenase); Potency, µM (doses to about 57.7 µM), most hits filed as inhibitors; further: nearly all actives have a fitted effect of over 70% in size
Target sequence (Q9UGL1 whole entry, looked up): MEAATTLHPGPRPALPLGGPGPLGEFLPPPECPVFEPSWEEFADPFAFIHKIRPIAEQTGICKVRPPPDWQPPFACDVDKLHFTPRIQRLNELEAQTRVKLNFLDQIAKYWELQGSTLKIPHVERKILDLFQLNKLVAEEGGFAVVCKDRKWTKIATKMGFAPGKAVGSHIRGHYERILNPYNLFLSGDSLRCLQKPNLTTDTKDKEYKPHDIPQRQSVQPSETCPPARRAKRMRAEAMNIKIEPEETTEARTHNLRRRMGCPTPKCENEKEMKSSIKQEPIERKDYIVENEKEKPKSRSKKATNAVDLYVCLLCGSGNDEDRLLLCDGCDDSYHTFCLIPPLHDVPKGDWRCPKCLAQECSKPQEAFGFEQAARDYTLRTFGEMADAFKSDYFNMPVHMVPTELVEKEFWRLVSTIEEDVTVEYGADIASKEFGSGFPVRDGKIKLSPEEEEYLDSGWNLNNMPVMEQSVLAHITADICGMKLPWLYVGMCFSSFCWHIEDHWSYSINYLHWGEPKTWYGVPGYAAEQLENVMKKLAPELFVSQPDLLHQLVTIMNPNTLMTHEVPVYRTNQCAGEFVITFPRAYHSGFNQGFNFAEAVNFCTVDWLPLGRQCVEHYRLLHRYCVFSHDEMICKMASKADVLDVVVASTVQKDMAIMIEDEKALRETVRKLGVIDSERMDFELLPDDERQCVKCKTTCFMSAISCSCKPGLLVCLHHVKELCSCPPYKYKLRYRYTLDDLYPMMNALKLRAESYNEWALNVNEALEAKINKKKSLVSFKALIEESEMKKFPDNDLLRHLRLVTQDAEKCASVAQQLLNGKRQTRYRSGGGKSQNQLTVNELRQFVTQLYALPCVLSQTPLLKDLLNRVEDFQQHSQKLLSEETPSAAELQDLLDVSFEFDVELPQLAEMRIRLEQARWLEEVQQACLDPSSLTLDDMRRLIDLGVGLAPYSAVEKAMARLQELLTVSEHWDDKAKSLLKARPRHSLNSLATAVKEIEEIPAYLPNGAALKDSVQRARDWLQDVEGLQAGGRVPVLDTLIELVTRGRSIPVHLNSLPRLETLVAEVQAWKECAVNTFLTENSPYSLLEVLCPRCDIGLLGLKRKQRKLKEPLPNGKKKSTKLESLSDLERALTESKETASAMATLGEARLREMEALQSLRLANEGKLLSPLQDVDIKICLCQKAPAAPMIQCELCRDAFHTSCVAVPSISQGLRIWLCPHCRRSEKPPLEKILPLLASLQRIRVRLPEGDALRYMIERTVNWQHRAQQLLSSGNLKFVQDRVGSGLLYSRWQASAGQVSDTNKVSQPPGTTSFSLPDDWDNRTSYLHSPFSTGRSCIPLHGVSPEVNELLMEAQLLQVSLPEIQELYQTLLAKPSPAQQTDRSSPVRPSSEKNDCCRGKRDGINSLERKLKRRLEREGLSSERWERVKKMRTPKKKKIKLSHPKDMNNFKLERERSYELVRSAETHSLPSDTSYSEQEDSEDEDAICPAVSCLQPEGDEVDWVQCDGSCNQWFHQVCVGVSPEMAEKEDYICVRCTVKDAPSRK
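Inhibition is measured as reduced NADH fluorescence generation from FDH coupling to formaldehyde release. Truncated KDM5BΔAP at 200 nM final acts on H3K4me3 peptide (12.5 µM in substrate mix) in pH 7.5 HEPES buffer with Tween-20, 30 min, room temperature.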
Each line names hits and unclear results; the compound was inactive in the other large screens; ! = a repeat was not active. A selection: hits, their analogues and other compounds. The true share with any hit is near 2.9%. Unless noted, the call rests on the fitted dose curve; in most records, active means well fitted curve in the direction sought with a large enough effect; inconclusive means small, poorly fitted or top-dose-only effect, or another doubt; inactive means no such curve, though single readings can be large; an effect the other way counts as inactive or inconclusive.

Cc1cc(=O)n(CC(=O)NCc2ccc(OC(C)C)cc2)c2c1c(C)nn2-c1cccc(F)c1	none
O=C(CC[C@@H]1CNC(=O)[C@@H]2C[C@H](NCc3ccccn3)CN12)NCc1ccccc1	KDM5B inh 25.1µM
CCc1ccc(NCc2ccc(OC)c(Cn3ccnc3)c2)cc1	none (no result: SNCA expr inhib, HEK293 viab, IP6K1 inhibitor)
O=C(c1ccc(-c2ccc(N3CCSCC3)nc2)cc1)N1CCOCC1	KDM5B inh 22µM
Cc1ccc(CSc2oc(-c3cccs3)nc2S(=O)(=O)c2ccccc2)cc1	none
Cn1ncc2c(C(=O)NCc3ccncc3)cc(-c3ccc(F)cc3)nc21	KDM5B inh 79µM
Cc1ccc(SCC(=O)NC(C)(C#N)C2CC2)cc1C (centres undefined)	none (no result: SNCA expr inhib, HEK293 viab, IP6K1 inhibitor)
CCc1cccc(NC(=O)N2CCc3c(c4cc(F)ccc4n3C)C2)c1	SNCA expr inhib inconclusive, KDM5B inh 25µM
CN(C)c1ccc(C(=O)N2CCN3C(=O)c4cc(-c5ccc6c(c5)OCO6)ccc4NC(=O)[C@H]3C2)cc1	SNCA expr inhib inconclusive, KDM5B inh 35µM
Nc1nnc(SCC(=O)Nc2ccccc2)s1	KDM5B inh inconclusive
COc1ccc(NC(=O)c2ccc(-c3ncc4cnc(C5=CCOCC5)cn34)cc2)cn1	KDM5B inh 28µM
COc1cccc(NC(=O)c2cnc3c(c2)N(Cc2ccccc2)CCC3)c1	KDM5B inh 31.6µM
CN1CCC2(CCCN(Cc3cc4n(n3)CCCNC4)C2)C1 (centres undefined)	KDM5B inh inconclusive
COCCNC(=O)c1ccc2c(c1)N(C)C(CC(=O)NCc1ccncc1)CO2 (centres undefined)	KDM5B inh inconclusive
Cc1ccc(Cc2c(C)nc3c(C(=O)N4CCC(Cc5nncn5CC5CC5)CC4)cnn3c2C)cc1	KDM5B inh 28.2µM
CC1=C[C@@H](CN(C)C)[C@H](C(C)C)C[C@H]1Cc1nc2c(C)cccc2[nH]1	none
O=[N+]([O-])c1ccc(F)cc1OCc1cc(Cl)c2c(c1)OCCO2	none (no result: SNCA expr inhib, HEK293 viab, IP6K1 inhibitor)
O=C(c1ccc(-c2ccc(N3CCSCC3)nc2)cc1)N1CCCCC1	KDM5B inh 28µM
CCC[C@@H](C=O)NC(=O)[C@H](CC(C)C)NC(=O)[C@H](CC(C)C)NC(=O)OCc1ccccc1	SNCA expr inhib 1.92µM, HEK293 viab inconclusive (no result: IP6K1 inhibitor, KDM5B inh)
Brc1ccc(CN2CCC(c3nc4ncccc4[nH]3)C2)cc1 (centres undefined)	KDM5B inh 20µM!
Cc1ccc(-c2nnc(C3CN(C(=O)c4sc(C)nc4C)CC34CCOCC4)o2)cc1 (centres undefined)	none
CN1CCN(C(=O)c2ccc(-c3ccc(N4CCCCC4)nc3)cc2)CC1	KDM5B inh inconclusive
O=C(Cc1ccc(F)cc1)NC1CCN(c2cc(-c3ccccc3)[nH]n2)C1 (centres undefined)	KDM5B inh inconclusive
Cc1cc(C)n2nc(C(=O)N3CCC(Cc4cccc(C(N)=O)c4)C3)nc2n1 (centres undefined)	none
O=C(Nc1ccccc1)c1cc2n(n1)CC(c1ccc(Br)cc1)OC2 (centres undefined)	KDM5B inh 32µM
COCCNC(=O)C[C@@H]1c2nc(-c3ccccc3)sc2C[C@@H]2[C@](C)(CO)[C@H](O)CC[C@]21C	KDM5B inh 28.2µM
COc1cc(-c2nc(-c3c(C)noc3C)cc3c2cc(C)n3CCN(C)C)ccn1	KDM5B inh 32µM
C#CCOc1ccccc1CN1CCN(c2ncc(F)cn2)CC1	KDM5B inh 28µM
CN1CCN(c2cc(=O)c3ccnc(-c4ccccc4O)c3o2)CC1	KDM5B inh inconclusive
COc1ccc(CNc2ncncc2-c2ccc(C(=O)N(C)C)cc2)c(OC)c1	none (no result: IP6K1 inhibitor, KDM5B inh)
O=C(NCCCN1CCCC1=O)c1ccc(-c2ncc3cnc(-c4ccccc4)cn23)cc1	KDM5B inh 32µM
O=C(CN(CC1CCCO1)C(=O)CNS(=O)(=O)c1ccc(Cl)cc1)NCc1ccco1 (centres undefined)	none (no result: SNCA expr inhib, HEK293 viab, IP6K1 inhibitor)
COc1ccc(-c2ncc(CN3CCCC4(C3)CN(C)C(=O)O4)cn2)cc1 (centres undefined)	KDM5B inh 14µM
O=C(Nc1ccc(-c2nc3ccccc3o2)cc1)C1CCCC1	none (no result: SNCA expr inhib, HEK293 viab, IP6K1 inhibitor)
COc1ccc(C2CC(=O)Nc3nc(N)sc32)cc1OC (centres undefined)	none (no result: SNCA expr inhib, HEK293 viab, IP6K1 inhibitor)
COc1ccc2[nH]c3c(c2c1)CCNC31CCN(Cc2ccc(F)cc2F)CC1	SNCA expr inhib inconclusive, KDM5B inh 11µM
COc1ccc(C(=O)NCC2Cn3cccc3CN2Cc2cccnc2)cc1 (centres undefined)	KDM5B inh 13µM
CC(=O)NCCNC(=O)CCCc1nnc2n(CC(C)C)c(=O)c3sccc3n12	KDM5B inh inconclusive
O=C(C(=O)N1CCCCC1)c1cn(CC(=O)N2CCCCCC2)c2ccccc12	none (no result: SNCA expr inhib, HEK293 viab, IP6K1 inhibitor)
Cn1c(CC2CCS(=O)(=O)C2)nnc1SCC(=O)Nc1ccc(Oc2ccccc2)cc1 (centres undefined)	none (no result: SNCA expr inhib, HEK293 viab, IP6K1 inhibitor)
O=C(Nc1ccc(Cl)cc1)c1cc2n(n1)CC(c1ccc(Cl)cc1)OC2 (centres undefined)	KDM5B inh 32µM
COc1ccc2nc3n(c2c1)[C@@H](CNS(=O)(=O)c1ccc(F)cc1)COC3	none
Cc1ccc(-c2cccc(CN3CCCC(NC(=O)C4CCCC4)C3)c2)cc1Cl (centres undefined)	none (no result: KDM5B inh)
C=C(Br)COc1ccc(Cl)cc1C(N)=O	none (no result: SNCA expr inhib, HEK293 viab, IP6K1 inhibitor)
Cn1cc(CCNC(=O)CC2C(=O)NCCN2CC(c2ccccc2)c2ccccc2)cn1 (centres undefined)	none (no result: SNCA expr inhib, HEK293 viab, IP6K1 inhibitor)
CN(CCC(O)c1ccccc1)c1nccc(-c2cccnc2)n1 (centres undefined)	SNCA expr inhib inconclusive, KDM5B inh 28µM
Nc1ccc2ncnc(N3CCCC3)c2c1	KDM5B inh 28.2µM
O=C(NCC1Cn2cccc2CN1Cc1ccccc1)c1cncc(Br)c1 (centres undefined)	KDM5B inh 28.2µM
CC(=O)N1CCCC(C(=O)NCCc2csc(-c3ccncc3)n2)C1 (centres undefined)	KDM5B inh 22µM
Cc1ccc(Nc2ncnc3c2nc2n3CCCC2)cc1F	none
Cn1c(Sc2ncnc3scc(-c4ccccc4)c23)nnc1C(F)(F)F	none (no result: SNCA expr inhib, HEK293 viab, IP6K1 inhibitor)
COc1ccc(CNC(=O)c2ccc3c(c2)N(Cc2ccccc2)C(=O)c2ccccc2S3=O)cc1 (centres undefined)	none
Cn1nccc1C(=O)NCC1Cn2cccc2CN1Cc1ccccc1 (centres undefined)	KDM5B inh 22.4µM
c1cncc(-c2n[nH]c(C3CCCCN3)n2)c1 (centres undefined)	none
Cc1nn(-c2ccccc2)c2c1C(C1CC1)N(C1CCN(C(=O)C(C)C)C1)C2=O (centres undefined)	none (no result: SNCA expr inhib, HEK293 viab, KDM5B inh)
CC(C)CC(=O)N1CCC2(CC1)OCC(C(=O)NCc1ccccc1)N2C(=O)c1ccccc1 (centres undefined)	SNCA expr inhib inconclusive
COc1ccc(Cl)cc1C1CC(=O)Nc2cc3c(cc21)OCCO3 (centres undefined)	none
COc1ccc(-c2cc3c(=O)n(CCNC(=O)c4ccc(N(C)C)cc4)ccn3n2)cc1	KDM5B inh 25µM
CCN(CC)CCCNC(=O)c1ccc2c(c1)NC(=O)C(CS(=O)(=O)Cc1ccc(F)cc1Cl)N2 (centres undefined)	KDM5B inh inconclusive
COCCNC(=O)c1ccc2c(c1)N(C)C(CC(=O)NC1CCOCC1)CO2 (centres undefined)	KDM5B inh 32µM
